The values that follow come from PubChem BioAssay (NCATS).

Records with an inconclusive call do not appear. Active and inactive are the calls of the source. The call rests on the fitted dose curve. Starred links: 1 amine or outer side, 2 acyl side, 3 side chain; linkers in the order of their positions; H or OH if unused. Positions of bridges follow the written chain, without caps; N, C: chain ends. Non-standard residues stand in square brackets, D forms with d. Residues, ends and D or L forms follow the SMILES beside them. ξ: configuration not given here. X1 = CCCCCCCCCC(=O)[C@H](C(=O)[*:2])[C@@H]1CNC(=O)[C@@H](N[*:1])CS1; Phe(3R-OH) = O=C([C@@H](N[*:1])[C@H](O[*:3])c1ccccc1)[*:2]; NMeTrp(4-OMe) = CN[C@@H](Cc1c[nH]c2cccc(OC)c12)C(=O)O; X4 = O=C(C1CC2(c3ccc(O)cc3)c3ccccc3NC2N1[*:1])[*:2]; ξThr(3R)(O-yl) = C[C@@H](O[*:3])C(N[*:1])C(=O)[*:2]; NMeThr(3ξ) = CN[C@H](C(=O)O)C(C)O; ξW = NC(Cc1c[nH]c2ccccc12)C(=O)O; NMeL = CN[C@@H](CC(C)C)C(=O)O; NMeV = CN[C@H](C(=O)O)C(C)C; ξIle = CC[C@H](C)C(N)C(=O)O; ξY = NC(Cc1ccc(O)cc1)C(=O)O; ξV = CC(C)C(N)C(=O)O

This assay in a line: qHTS for inhibitors of Rabies Virus screened against the NCATS CANVASS Library (AID 1347402). Further: 0% is about no effect. The following applies: Rabies virus infection cell assay; series mostly up to 45.9 µM. (Quantitative high-throughput screening tests each substance at several concentrations.)
Consider `CC(O)/C=C/C1(O)C(C)(C)CC(O)CC1(C)O` (stereo not given), for which the outcome was inactive. The same measure, in the same setting: next, `COC1C(O)C(OC(N)=O)C(Oc2ccc3c(O)c(NC(=O)c4ccc(O)c(CC=C(C)C)c4)c(=O)oc3c2C)OC1(C)C` (stereo not given): “inactive”.

Consider `COC(=O)[C@@]1(C)CCC[C@]2(C)c3cc(OC)ccc3CC[C@@H]12`, for which the molecule was called inactive. Still for that read-out and setting: next, `O=C(O)CC1OC(=O)c2c(O)cccc21` (stereo not given): “inactive”. Still for that read-out and setting: next, `C=C1C(=O)C[C@H]2C[C@@H]1[C@]2(C)CCC=C(C)C`: “inactive”; `C/C=C(/CO)C(=O)O[C@@H]1[C@H](O)[C@@H](C(=O)OC)O[C@@H]2C[C@H]3OC(n4cnc5c(N)ncnc54)[C@H](OC)[C@H]3O[C@@]12O` (stereo not given in full): “inactive”; `C[C@@]12CCC[C@@](C)(C(=O)O)[C@H]1C[C@@H](O)[C@]13C[C@H]4C[C@H](O[C@@]4(C)C1)[C@@H]23`: “inactive”. On the same count and under the same terms, next, `CC1C(=O)C23CCC1C[C@]21O[C@@H]2C(C)(C)C=CC(=O)[C@@]23COC1=O` (stereo not given in full): “inactive”. `C[C@]12CC[C@]3(C1)[C@H](CC2=O)CC(OC(=O)c1ccccc1)[C@H]1[C@@](CO)(C(=O)O)CCC[C@@]13C` (stereo not given in full): the outcome was inactive. The same measure, in the same setting: next, `CC[C@H](C)[C@H](NC(=O)C(Cc1ccc(O)cc1)NC(=O)C(Cc1c[nH]c2ccccc12)NC(=O)[C@H](C)N)C(=O)N1C(C(=O)NC(Cc2ccc(O)cc2)C(=O)O)CC2(c3ccc(O)cc3)c3ccccc3NC12` (stereo not given in full) (H-A[ξW][ξY]I[X4][ξY]-OH): “inactive”. Same read-out and setting: next, `C[C@@H]1C[C@H]2C[C@]3(CCCCN3C)[C@@H]3C[C@H]2[C@H](C1)N(C)C3`: “inactive”; `CCCCCCCCCCCCCCCC(=O)OC/C=C(\C)CCCC(C)CC(C)C(C)C` (stereo not given): “inactive”; `COc1ccc(-c2oc3cc(OC)cc(OC)c3c(=O)c2O)cc1`: “inactive”. `[C-]#[N+][C@@]12C(=O)[C@@H]3[C@@H](O[C@@]4(C(=O)N(C)c5cccc1c54)C3(C)C)C(=O)[C@@]2(C)C=C`: the result was inactive. Still for that read-out and setting: next, `CC(=O)c1c(C)cc2c(c1O)C(=O)c1c(O)cc(O)cc1C2=O`: “inactive”; `CO[C@H]1[C@@H](OC(=O)/C(C)=C\[C@@H]2O[C@@H]2[C@H]2O[C@H]2C)[C@H](O)[C@H](OCC23C[C@@H]4[C@H](C)CC[C@H]4C4(C=O)CC2C=C(C(C)C)C34C(=O)O)O[C@@H]1C` (stereo not given in full): “inactive”; `C=C(C)CC[C@H](Cc1c(O)cc(O)c2c1O[C@H](c1ccc(O)cc1O)CC2=O)C(=C)C`: “inactive”. Still for that read-out and setting: in the case of `C[C@@H]1C(=O)[C@]23CC[C@H]1C[C@]21O[C@H]2C(C)(C)C=CC(=O)[C@]23COC1=O` it was “inactive”; in that of `CCCCCCCCCC(=O)[C@@H]1C(=O)N[C@@H](CC(C)C)C(=O)N[C@H](C)C(=O)N2CCC[C@H]2C(=O)N[C@@H](C(C)C)C(=O)N[C@H]2CS[C@H]1CNC2=O` (cyclo(L[dA]PV[X1])), “inactive”. The same measure, in the same setting: in the case of `C/C=C1/C2=CCCN3C(=O)O[C@H]([C@H]1O)[C@H]23` it was “inactive”; in that of `CC1=CC[C@@]2(C[C@@H]1O)[C@@H](C(=O)O)CC[C@H]2C(C)C`, “inactive”; in that of `CCCCCCCCC[C@@H]1C[C@@H]2CC[C@H]3[C@@H](C(=O)OCCCCN=C(N)N)[C@@H](C)N=C(N1)N23`, “inactive”. Consider `C=C[C@]1(C)CC[C@@H]([C@H](C)C(=O)OCC)O1`, for which the call was inactive. On the same count and under the same terms, next, `CO[C@@H]1[C@H](O)[C@@H](C)O[C@@H](OC[C@@H]2C(C)OC(=O)/C=C/[C@H](C)C(O[C@@H]3O[C@H](C)CC4(OC(=O)O[C@@H]4C)C3O)[C@@H](C)CC(C)C(=O)CC[C@H]3OC23)[C@@H]1OC` (stereo not given in full): “inactive”; `CCC1=C2CCCN3C(=O)O[C@H]([C@H]1OC(C)=O)[C@H]23`: “inactive”; `Cc1cc(O)cc2oc(C[C@H](C)O)cc(=O)c12`: “inactive”.

As for `COc1ccc2[nH]c3c(c2c1)CCN1C[C@H]2C[C@@H](OC(=O)c4cc(OC)c(OC)c(OC)c4)[C@H](OC)[C@@H](OC)[C@H]2C[C@H]31`, the molecule was called inactive. The same measure, in the same setting: in the case of `O=C1CC(c2ccc(O)cc2)Oc2cc(O)ccc21` (stereo not given) it was “inactive”. On the same count and under the same terms, next, `CC[C@H](C)C(NC(=O)[C@@H](NC)C(C)C)C(=O)NC1C(=O)N(C)[C@@H](C(C)O)C(=O)N[C@@H](C(C)C)C(=O)N(C)[C@@H](CC(C)C)C(=O)NC(C(C)C)C(=O)N(C)[C@@H](C(C)C)C(=O)N(C)[C@@H](Cc2c[nH]c3cccc(OC)c23)C(=O)N[C@@H](C(C)C)C(=O)N[C@@H]([C@H](O)c2ccccc2)C(=O)N[C@@H](C(C)C)C(=O)O[C@@H]1C` (stereo partly drawn) (H-[NMeV][ξIle][ξThr(3R)(O-yl)][NMeThr(3ξ)]V[NMeL][ξV][NMeV][NMeTrp(4-OMe)]V[Phe(3R-OH)]V; ester 3-C): “inactive”; `CN1C(=O)C(=O)N2C(=C[C@]3(c4c[nH]c5ccccc45)c4ccccc4N[C@H]23)C1=O`: “inactive”; `CC(C)=CCC[C@]1(C)[C@H]2CC(=O)[C@@]3(CO3)[C@@H]1C2`: “inactive”. For `C=C1/C=C\C(CCC)=C\c2csc(n2)C(C)NC(=O)C[C@@]2(CC(=O)O)CCC(=C)[C@H](C1)S2` (stereo not given in full), the molecule was classed as inactive. Take `COc1cc(C2OCC3C(c4ccc(O)c(OC)c4)OCC23)ccc1O` (stereo not given): the activity change, negative = inhibition is 3.04% [at 9.14 µM] (inactive). `CN1C(=O)C2C(N=CN2C)N(C)C1=O` (stereo not given): the result was inactive.

In the case of `CC(=O)O[C@H]1c2ccccc2-c2c3c(cc4c2[C@@H]1N(C(C)=O)CC4)OCO3`, the molecule was classed as inactive. Same read-out and setting: in the case of `C=C[C@]1(C)CC[C@@H]([C@H](C)C(=O)/C=C/C(C)C)O1` it was “inactive”. For the molecule `COc1ccc([C@@H]2c3cc(OC)c(OC)cc3C(=O)[C@H](C)C2C)cc1OC` (stereo not given in full), the activity change, negative = inhibition was -3.53% [at 9.14 µM] (inactive). Consider `CC[C@H](O)CCCCC[C@@H]1NC(=O)[C@H]2CCCCN2C(=O)[C@H]([C@H](C)CC)NC(=O)[C@H](Cc2cn(OC)c3ccccc23)NC1=O`, for which the molecule was called inactive. As to `O=Cc1ccc2n1C[C@]1(C[C@H](O)[C@@H](CO)O1)OC2`, the molecule was called inactive. The same measure, in the same setting: next, `O=C1c2c(O)cc(O)cc2O[C@@H](c2ccc(O)cc2)[C@@H]1c1c(O)cc(O)c2c(=O)cc(-c3ccc(O)c(O)c3)oc12`: “inactive”.
